# Source: PubChem BioAssay (National Center for Advancing Translational Sciences (NCATS))
# This excerpt belongs to a sample that is enriched for hits.
# Methyltransferases = Primary Screen for Target Class Profiling of Small Molecule Inhibitors of Methyltransferases; purified enzyme, MTase-Glo SAH luminescence; hits give low values; calls only at 40 µM; 3.9% of 25,000 active; call rule not given here
#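 Each enzyme was reacted with SAM and its substrate, with compounds tested once at 40 uM; SAH formed was read by MTase-Glo luminescence.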
# MTase-Glo ctr = counter-screen for methyltransferase inhibitors: coupling enzymes without methyltransferase | shares compounds with Methyltransferases | AID 1745851 | MTase-Glo coupled enzymes, SAH conversion luminescence, no MTase | 6% of 180 active | Potency, µM (series often up to 57.3 µM), for inactives: at the highest dose activity change, negative = inhibition, actives largely listed as inhibitors; active = well fitted inhibition curve with a large enough effect; inconclusive = small, poorly fitted or top-dose-only effect; note: potency is the fitted concentration of half-maximal effect
# * = called active by the depositor; i = inactive; ? = inconclusive; + = active, no number; [ ] = remark or other dose. % is set by controls: 0 for no effect and ±100 for the full control effect.
SMILES,Methyltransferases,others
COCCNc1cc(-c2noc([C@@H]3CCCN3CC(C)C)n2)ccn1,+,MTase-Glo ctr=-3%[85.7 µM]
COc1cccc(Cn2nc3n(CC(C)C)c(=O)c4ccc(C(=O)NC(C)C)cc4n3c2=O)c1,i,
CCOC(=O)c1cc2n(n1)CC(C)(C(=O)NC1CCC(C)CC1)N(c1ccc(C)cc1C)C2=O (stereo not drawn),i,
O=S(=O)(c1ccccc1F)N1CCC(CCc2nc(C3CCOCC3)no2)CC1,i,
CCN(CC)c1cc(CCC(=O)N2CCN(c3cccc(OC)c3)CC2)ccn1,+,MTase-Glo ctr=-3%
O=c1[nH]c2ccc(S(=O)(=O)N(CCO)CCO)cc2[nH]1,i,
O=C(Nc1ccc2c(N3CCCC3)ncnc2c1)c1cc(F)ccc1Cl,+,MTase-Glo ctr=-2%
COc1ccc(OC)c2c1cc1n2CC(C)(C(=O)NC2CCCCC2C)N(Cc2ccccn2)C1=O (stereo not drawn),i,
COCCN(C)C[C@H]1C[C@@H](CO)CN(C(=O)c2ccc(C)c(Cl)c2)C1,i,
CCc1cc2c(cc3n2CC(C)(C(=O)NC2CCCCCC2)N(Cc2ccccc2Cl)C3=O)s1 (stereo not drawn),i,
c1ccc(CNc2cc(-c3cc(N4CCCCC4)ncn3)c3cc[nH]c3n2)nc1,+,MTase-Glo ctr=-9%
OCC1(Cc2ccccc2)CCCN(Cc2cn[nH]c2-c2ccc(F)cc2)C1 (stereo not drawn),+,MTase-Glo ctr=2%
FC1(F)CN[C@H](c2nnc(C3CC3)o2)C1,i,
CC1(C)CCC=[N+]1[O-],i,
COc1cccc(-c2ccc(C(=O)N3CCC(NC(=O)N(C)C)CC3)cc2)c1,i,
CN1C(=O)c2cc(NC(=O)c3cccc(N(C)C)c3)ccc2N2CCN=C12,i,
CN1CCCC(c2nc(CCOCC3CCCC3)no2)C1 (stereo not drawn),i,
COc1ccc(-c2cc3n(n2)CC(C)(C(=O)NC2CCCCC2)N(C(C)c2ccccc2)C3=O)cc1 (stereo not drawn),i,
CC(=O)NC1CC2(CCN(Cc3ccc(O)cc3)CC2)c2ccccc21 (stereo not drawn),+,MTase-Glo ctr=2%
O=C(c1ccccc1)N1CC2(CCCN2Cc2cccnc2)Cc2ccccc21 (stereo not drawn),i,
O=S(=O)(c1ccccc1)c1nnn2c1nc(NC1CCN(Cc3ccccc3)CC1)c1ccccc12,i,
COC(=O)c1nc(NC(=O)Cn2nc3c(cc2=O)CCCC3)sc1C(C)C,+,MTase-Glo ctr=-1%
COc1ccc(C)cc1NC(=O)Cn1c(=O)oc2cc(S(=O)(=O)N3CCCC3)ccc21,i,
Cc1ccc(CNC(=O)CCc2nnc3n(Cc4ccc(Cl)cc4)c(=O)c4ccccc4n23)cc1,i,
CC1(C(=O)NC2CCCCCCC2)Cc2ccccc2C(=O)N1Cc1cccs1 (stereo not drawn),i,
SMILES,Methyltransferases,others
COCCn1ccc2c(C3=CCOCC3)nc(-c3cccc4[nH]ccc34)cc21,+,MTase-Glo ctr=-6%[85.7 µM]
FC(F)(F)c1cccc(-c2nccn3c(C4CN(Cc5ccc6cn[nH]c6c5)C4)ncc23)c1,+,MTase-Glo ctr=-6%
Cc1ccc(C(=O)N2CCC3(CC2)CC(N2CCN(CC(C)C)CC2)CCO3)cn1 (stereo not drawn),i,
Cc1cn(-c2cc(NC(=O)c3ccc(C)c(Nc4nccc(-c5cccnc5)n4)c3)cc(C(F)(F)F)c2)cn1,i,
CC1(C)CC2C(C1)C(C)(O)C13CC1(COC3=O)C2O (stereo not drawn),i,
CC(=O)O[C@@H]1[C@H]2[C@@H](OC(=O)c3ccccc3)[C@@H](C)C[C@]2(O)[C@H](OC(C)=O)[C@@]2(C)[C@@H]3CC(C)(C)C(=O)[C@]3(OC(C)=O)C[C@@]12C,i,
CC1c2cccn2CCN1C(=O)Nc1ccccc1Cl (stereo not drawn),i,
Cc1cccc(CN2CC(Oc3cccc(C(=O)NCC4CC4)c3)C2)c1,i,
N#Cc1cnc(N2CC3CCC(C2)N3CC(F)(F)F)s1,+,MTase-Glo ctr=-2%[85.7 µM]
O=c1cc(-c2ccccc2)c2ccc(OCc3ccc(F)cc3)cc2o1,i,
COc1ccc(CCO[C@@H]2O[C@H](CO[C@H]3OC[C@](O)(CO)[C@H]3O)[C@@H](OC(=O)/C=C/c3ccc(O)c(O)c3)[C@H](O[C@@H]3O[C@@H](C)[C@H](O)[C@@H](O)[C@H]3O)[C@H]2O)cc1OC,i,
CCCc1cc(C(=O)N2CCc3c(nc(-c4cccnc4)[nH]c3=O)C2)n[nH]1,i,
CNC(=O)c1cccc(-c2ccccc2COc2ccc(CCOC)cc2)n1,i,
O=C(c1ccc(OCCCc2cnc[nH]2)cc1)C1CC1,i,
O=C1NC(=O)C(c2c[nH]c3ccccc23)=C1c1c[nH]c2ccccc12,+,
Cc1cnc(CC2CCCN(S(=O)(=O)c3ccccc3)C2)n1CC1CC1 (stereo not drawn),i,
CNC(=O)c1cc(-c2cnc(OC)nc2)cc2c1OCCN2Cc1cccnc1,i,
Cc1ccc(CN2C(=O)c3ccccc3CC2(C)C(=O)NC2CCC(C)CC2)cc1 (stereo not drawn),i,
COc1cccc(Nc2ncc3c(n2)C(C)(C(=O)N2CCN(c4ccccn4)CC2)CC3)c1 (stereo not drawn),i,
CCNC(=O)[C@@H]1C[C@H](NC(=O)c2ccc(=O)n(C)c2)CN1Cc1ccoc1,i,
Cc1ccc(NS(=O)(=O)c2ccc3[nH]c(=O)[nH]c3c2)cc1Cl,i,
COC(=O)c1cc2n(n1)CC(C)(C(=O)NC1CCCCCC1)N(Cc1cccc(OC)c1)C2=O (stereo not drawn),i,
O=C(Cc1ccsc1)Nc1ccc2c(N3CCCC3)ncnc2c1,+,MTase-Glo ctr=0%
NC1CCCCN(C(=O)c2ccc(Cn3cccn3)o2)C1 (stereo not drawn),i,
COc1ccc(Sc2ccc(NC(=O)c3ccccc3Cl)cc2C#N)cc1,i,
SMILES,Methyltransferases,others
C=C1CCC2C(C)(C)C(O)CCC2(C)C1CCC(C)CCOC(=O)CCC(=O)O (stereo not drawn),i,
COc1cccc(-c2cccc(C(=O)N3C[C@H](CO)C[C@H](CN(C)C)C3)c2)c1,+,MTase-Glo ctr=-2%
CN(C)CC1(O)CCC2(CCN(C(=O)CCC3CCCC3)CC2)CC1,i,
CN(Cc1ccccc1)Cc1nc(C2CCOC2)no1 (stereo not drawn),i,
CCN1CCC2(CCC1=O)CN(Cc1nnc(-c3cccnc3)o1)CCN2C (stereo not drawn),i,
Cc1noc2c(N3CCOCC3)cc(-c3cccs3)nc12,+,MTase-Glo ctr=2%[85.7 µM]
COc1ccc(C(=O)N2CCC(C3CCN(S(C)(=O)=O)CC3)C2)cc1OC (stereo not drawn),i,
Cc1ccc(-n2cc(CN3CCN4CCCC4C3)c(-c3cccc(C)c3)n2)cc1 (stereo not drawn),i,
Cc1ccc(Cn2c(=O)c3ccccc3n3c(=O)n(CC(=O)Nc4cc(F)ccc4F)nc23)cc1,i,
CC1=NOC2(CCN(Cc3ccc(N(C)C)cc3)CC2)C1,i,
Cn1c(=O)c2ccc(C(=O)NC3CCCCC3)cc2n2c(=O)n(Cc3ccccc3Cl)nc12,i,
COc1cccc(CNc2nc3c(-c4cccc(F)c4)nnn3c3ccccc23)c1,i,
CCOC(=O)c1cc(Nc2ccccc2)c2cc(Cl)ccc2n1,i,
c1ccc(N2CCN(CCc3nn[nH]n3)CC2)cc1,i,
